Laboratory results reported in PubChem BioAssay (Tox21).
Inconclusive results are not listed. A call without a number means that no potency is given here. Active and inactive are the calls of the source. Unless noted, calls come from the whole dose curve.

Assays:
[1] = Nuclear factor erythroid 2-related factor 2/antioxidant responsive element (Nrf2/ARE) small molecule agonists: qHTS cell viability counter screen in human keratinocytes (AID 1919968; active = well fitted curve in the direction sought with a large enough effect in the repeat runs; an effect the other way counts as inactive or inconclusive; note: nearly all actives have a fitted effect of over 55% in size)
Method in brief: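 In human HaCaT keratinocytes stably expressing an ARE-driven luciferase, compound exposure lasted 23 h at 37 C under 5% CO2. Viable cells are quantified with a protease-based fluorogenic reagent (CellTiter-Fluor) read 1 h after addition.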

[2] = molecular target: Gonadotropin-releasing hormone receptor (Homo sapiens) (UniProt P30968); assay: Human gonadotropin-releasing hormone receptor (GnRHR) small molecule agonists, calcium flux assay in GnRHR-HEK293 cells (AID 1920063); note: nearly all actives have a fitted effect of over 35% in size
Gonadotropin-releasing hormone receptor (Homo sapiens), sequence (P30968 whole entry, looked up): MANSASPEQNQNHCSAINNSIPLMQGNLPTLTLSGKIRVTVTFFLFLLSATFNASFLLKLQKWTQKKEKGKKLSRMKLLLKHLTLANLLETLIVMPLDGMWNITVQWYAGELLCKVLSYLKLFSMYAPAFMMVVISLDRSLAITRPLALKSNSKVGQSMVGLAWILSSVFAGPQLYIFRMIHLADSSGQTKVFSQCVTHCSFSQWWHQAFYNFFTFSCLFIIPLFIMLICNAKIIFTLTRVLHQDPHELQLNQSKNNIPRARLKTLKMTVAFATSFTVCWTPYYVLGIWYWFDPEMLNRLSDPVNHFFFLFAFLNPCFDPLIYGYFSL
Method in brief: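 Intracellular calcium rise is the read-out: engineered human GnRHR HEK293 cells, dye-loaded, are exposed to DMSO-dissolved compounds and fluorescence at Ex/Em 480/540 is tracked for 3 min.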

[3] = molecular target: KiSS-1 receptor (Homo sapiens) (UniProt Q969F8); assay: Human kisspeptin (KISS1R) small molecule agonists, calcium flux assay in KISS1R-HEK293 cells (AID 1920064; active = well fitted curve in the direction sought with a large enough effect in the repeat runs; an effect the other way counts as inactive or inconclusive)
KiSS-1 receptor (Homo sapiens), sequence (Q969F8 whole entry, looked up): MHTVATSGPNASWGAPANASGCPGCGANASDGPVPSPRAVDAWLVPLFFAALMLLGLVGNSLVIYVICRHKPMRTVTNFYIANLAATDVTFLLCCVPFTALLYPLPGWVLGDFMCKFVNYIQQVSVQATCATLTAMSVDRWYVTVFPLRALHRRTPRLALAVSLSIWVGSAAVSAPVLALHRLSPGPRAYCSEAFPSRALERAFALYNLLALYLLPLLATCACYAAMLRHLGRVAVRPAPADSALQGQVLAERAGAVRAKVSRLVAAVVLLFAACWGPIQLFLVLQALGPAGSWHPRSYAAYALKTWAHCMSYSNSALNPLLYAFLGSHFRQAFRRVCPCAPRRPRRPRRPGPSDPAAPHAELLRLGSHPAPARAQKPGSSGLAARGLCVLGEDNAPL
Method in brief: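 Concentration-response testing used 15 concentrations in triplicate on human KISS1R-expressing HEK293 cells. Calcium-dependent fluorescence (Ex/Em 480/540) was followed kinetically for 3 min after compound transfer.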

[4] = G protein-coupled receptor (GPCR) small molecule agonists, calcium flux assay: HEK293 wild type cell line counter screen (AID 1920065)
Method in brief: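 Fluorescence intensity signals activation. After overnight (18 h) culture and a 1 h calcium dye load at 37 C, compounds are added by pin tool and the plate read at 480/540 nm for 3 min in 1 s steps.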

[5] = p53 small molecule agonists, cell-based qHTS assay with human liver microsomes (AID 1963577);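 note: p53 response element beta-lactamase reporter cells with liver microsomes plus NADPH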
Method in brief: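 16 h, 37 C exposure of p53RE-bla cells to compounds with human liver microsomes and NADPH (0.5 mg/mL final each); detection via LiveBLAzer mixture, 2 h dark at room temperature.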

[6] = p53 small molecule agonists, cell-based qHTS assay with rat liver microsomes (AID 1963578)
Method in brief: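 With rat liver microsomes and NADPH present (0.5 mg/mL final each), p53RE-bla cells are treated with compound for 16 h at 37 C. LiveBLAzer detection mixture is then applied for 2 h at room temperature in the dark.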

[7] = p53 small molecule agonists, cell-based qHTS assay with human liver microsomes: qHTS cell viability counter screen (AID 1963579); note: nearly all actives have a fitted effect of over 45% in size
Method in brief: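 In this multiplexed counter screen, the reporter plates were subsequently treated with CellTiter-Glo so that cell viability, reflected by luminescence, could be recorded for p53RE-bla cells dosed 16 h with compounds under microsomal activation (HLM and NADPH).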

[8] = p53 small molecule agonists, cell-based qHTS assay: qHTS cell viability counter screen (AID 1963581); note: nearly all actives have a fitted effect of over 45% in size
Method in brief: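 Luminescence from CellTiter-Glo, reflecting ATP content, serves as the cytotoxicity measure; it is taken after the 2 h reporter substrate step in HCT-116 p53RE-bla cells dosed for 16 h at 37 C.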

[9] = p53 small molecule agonists, cell-based qHTS assay (AID 1963582; active = well fitted activation curve with a large enough effect in the signal ratio in the repeat runs, not every such curve was filed as active; the % refers to the signal ratio)
Method in brief: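 After plating, p53RE-bla cells sat 5 h in the incubator; compounds or DMSO vehicle were pinned in; a 16 h incubation at 37 C followed; FRET substrate was added and, 2 h later at RT, fluorescence was measured.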

[10] = molecular target: 5-hydroxytryptamine receptor 2A (Homo sapiens) (UniProt P28223); assay: 5-hydroxytryptamine receptor 2A (HTR2A) small molecule agonists, cell-based qHTS assay (AID 1963587); note: nearly all actives have a fitted effect of over 30% in size
5-hydroxytryptamine receptor 2A (Homo sapiens), sequence (P28223 whole entry, looked up): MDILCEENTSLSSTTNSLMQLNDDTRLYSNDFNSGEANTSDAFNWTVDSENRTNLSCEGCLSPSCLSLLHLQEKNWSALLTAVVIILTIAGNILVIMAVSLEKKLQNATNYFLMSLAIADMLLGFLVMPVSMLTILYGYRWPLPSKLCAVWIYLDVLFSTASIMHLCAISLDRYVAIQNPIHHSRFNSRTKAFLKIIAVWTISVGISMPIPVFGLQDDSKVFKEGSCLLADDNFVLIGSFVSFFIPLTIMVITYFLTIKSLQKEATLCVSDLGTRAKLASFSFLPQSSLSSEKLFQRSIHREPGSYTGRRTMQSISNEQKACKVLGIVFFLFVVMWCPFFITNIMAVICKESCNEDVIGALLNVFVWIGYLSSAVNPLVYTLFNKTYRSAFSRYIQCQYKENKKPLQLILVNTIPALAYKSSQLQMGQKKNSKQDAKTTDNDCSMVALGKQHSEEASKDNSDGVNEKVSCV
Method in brief: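 Kinetic calcium-flux fluorescence (2 min, 1 sec intervals) after compound addition in agonist mode. HTR2A-CHO cells were cultured 18 h, then dye-loaded 1 h at 37 C.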

[11] = molecular target: Muscarinic acetylcholine receptor M1 (Homo sapiens) (UniProt P11229); assay: Cholinergic receptor muscarinic 1 (CHRM1) small molecule antagonists, cell-based qHTS assay (AID 1963588); note: nearly all actives have a fitted effect of over 40% in size
Muscarinic acetylcholine receptor M1 (Homo sapiens), sequence (P11229 whole entry, looked up): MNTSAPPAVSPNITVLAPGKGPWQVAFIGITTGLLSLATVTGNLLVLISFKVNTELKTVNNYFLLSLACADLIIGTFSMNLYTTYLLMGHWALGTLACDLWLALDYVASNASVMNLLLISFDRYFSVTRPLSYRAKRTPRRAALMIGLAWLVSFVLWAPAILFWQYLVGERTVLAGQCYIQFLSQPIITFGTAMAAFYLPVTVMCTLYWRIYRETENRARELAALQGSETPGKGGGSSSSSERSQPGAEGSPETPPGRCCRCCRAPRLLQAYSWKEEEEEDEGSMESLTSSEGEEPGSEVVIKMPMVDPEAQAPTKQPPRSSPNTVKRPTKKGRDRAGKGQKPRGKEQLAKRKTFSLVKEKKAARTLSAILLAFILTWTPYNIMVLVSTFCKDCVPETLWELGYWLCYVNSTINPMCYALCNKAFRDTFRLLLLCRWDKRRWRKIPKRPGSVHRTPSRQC
Method in brief: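 Compounds were tested at 15 concentrations in three independent runs. Dye-loaded CHRM1-CHO cells were exposed 5 min at room temperature before stimulation by acetylcholine added at 50nM. Intracellular calcium was read kinetically on FDSS for 3 min.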

[12] = molecular target: Muscarinic acetylcholine receptor M1 (Homo sapiens) (UniProt P11229); assay: Cholinergic receptor muscarinic 1 (CHRM1) small molecule agonists, cell-based qHTS assay (AID 1963589); note: nearly all actives have a fitted effect of over 35% in size
Method in brief: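 Fluorescent calcium dye reports M1 activation in stably transfected CHO cells. Compounds, 15 concentrations, added after 1 h dye loading at 37 C; kinetic reading at 1 sec intervals.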

[13] = cAMP Responsive Elements (CRE) small molecule agonists, cell-based qHTS assay (AID 1963590)
Method in brief: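 Compound exposure lasted 3 h at 37 C/5% CO2 in CRE-bla HEK 293T cells grown in assay medium with 10% dialyzed FBS and 25 mM HEPES. Reporter signal came from LiveBLAzer B/G FRET substrate, 2 h, room temperature.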

[14] = molecular target: Beta-2 adrenergic receptor (Homo sapiens) (UniProt P07550); assay: Adrenergic beta2 receptor (ADRB2) small molecule antagonists, cell-based qHTS assay (AID 1963592); note: series mostly up to about 92 µM; nearly all actives have a fitted effect of over 50% in size
Beta-2 adrenergic receptor (Homo sapiens), sequence (P07550 whole entry, looked up): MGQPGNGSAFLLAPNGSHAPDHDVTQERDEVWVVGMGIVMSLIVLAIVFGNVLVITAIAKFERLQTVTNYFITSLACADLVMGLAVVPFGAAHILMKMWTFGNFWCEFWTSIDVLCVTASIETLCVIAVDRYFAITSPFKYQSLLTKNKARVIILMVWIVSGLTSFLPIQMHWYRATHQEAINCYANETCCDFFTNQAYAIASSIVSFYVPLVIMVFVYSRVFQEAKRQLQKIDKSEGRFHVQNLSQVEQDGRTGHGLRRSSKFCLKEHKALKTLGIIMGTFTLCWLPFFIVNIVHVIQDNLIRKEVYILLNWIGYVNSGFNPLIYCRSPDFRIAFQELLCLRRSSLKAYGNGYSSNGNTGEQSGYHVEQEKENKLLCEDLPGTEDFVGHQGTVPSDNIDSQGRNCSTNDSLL
Method in brief: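 Assay format: CHO-ADRB2 cells, 18-20hr seeding at 37C/5% CO2, then compound plus 1nM isoproterenol agonist mix for 0.5hr RT. Homogeneous time-resolved fluorescence cAMP detection after 1hr, expressed as 665/615 nm ratio.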

[15] = molecular target: Beta-2 adrenergic receptor (Homo sapiens) (UniProt P07550); assay: Adrenergic beta2 receptor (ADRB2) small molecule agonists, cell-based qHTS assay (AID 1963593);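 note: CHO cells stably overexpressing human ADRB2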
Method in brief: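 CHO cells stably over-expressing ADRB2 were plated overnight at 37C, then dosed with compounds plus a stimulation mix containing 100uM IBMX and 25uM Ro-20-1724 for 0.5hr at room temperature. cAMP was measured by HTRF competition, 1hr.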

[16] = molecular target: D(2) dopamine receptor (Homo sapiens) (UniProt P14416); assay: Dopamine D2 receptor (DRD2) small molecule agonists, cell-based qHTS assay (AID 1963594); note: nearly all actives have a fitted effect of over 35% in size
D(2) dopamine receptor (Homo sapiens), sequence (P14416 whole entry, looked up): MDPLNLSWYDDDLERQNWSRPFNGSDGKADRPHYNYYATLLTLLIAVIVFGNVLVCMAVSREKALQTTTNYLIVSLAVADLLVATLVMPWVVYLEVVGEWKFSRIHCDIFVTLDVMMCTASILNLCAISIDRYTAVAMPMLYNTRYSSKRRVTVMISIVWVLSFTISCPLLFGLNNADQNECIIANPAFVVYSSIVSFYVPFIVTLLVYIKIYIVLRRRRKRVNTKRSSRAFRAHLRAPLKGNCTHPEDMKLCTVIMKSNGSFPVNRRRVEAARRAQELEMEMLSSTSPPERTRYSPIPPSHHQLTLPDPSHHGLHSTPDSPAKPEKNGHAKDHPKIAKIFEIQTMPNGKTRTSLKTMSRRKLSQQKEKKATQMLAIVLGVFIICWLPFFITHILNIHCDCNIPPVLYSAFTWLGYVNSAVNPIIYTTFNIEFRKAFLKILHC
Method in brief: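 cAMP accumulation in DRD2-HEK293 cells measured by HTRF after 1 h detection; compounds added 10 min before NKH477 (200nM […]) forskolin-analogue stimulation, 30 min at room temperature, with Ro20-1724 present at 0.1 mM final.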

[17] = molecular target: D(2) dopamine receptor (Homo sapiens) (UniProt P14416); assay: Dopamine D2 receptor (DRD2) small molecule antagonists, cell-based qHTS assay (AID 1963595; active = well fitted inhibition curve with a large enough effect in the signal ratio in the repeat runs, with a control signal flat; the % refers to the signal ratio)
Method in brief: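 DRD2-HEK293; 0.1 mM Ro20-1724; cpd 10 min RT; NKH477 200 nM + quinpirole 12 nM, 30 min RT; HTRF cAMP (cAMP-d2/anti-cAMP cryptate), 665/620 nm ratio after 1 h.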

[18] = p53 small molecule agonists, cell-based qHTS assay with rat liver microsomes: qHTS cell viability counter screen (AID 1963580); note: nearly all actives have a fitted effect of over 45% in size
Method in brief: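 Cytotoxicity counter screen: intracellular ATP read by CellTiter-Glo luminescence in the p53 reporter wells. HCT-116 p53RE-bla cells were treated for 16 h at 37 C alongside rat liver microsomes and NADPH, each 0.5 mg/mL final.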

[19] = molecular target: 5-hydroxytryptamine receptor 2A (Homo sapiens) (UniProt P28223); assay: 5-hydroxytryptamine receptor 2A (HTR2A) small molecule antagonists, cell-based qHTS assay (AID 1963586); note: nearly all actives have a fitted effect of over 45% in size; note: potency is the fitted concentration of half-maximal effect
Method in brief: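 CHO cells stably expressing human HTR2A were plated for 18 h at 37 C, then loaded with calcium dye for 1 h. Compounds were preincubated 5 min at room temperature before DOI (4 nM solution) was added. Kinetic fluorescence was read for 3 min.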

[20] = cAMP Responsive Elements (CRE) small molecule antagonists, cell-based qHTS assay (AID 1963591; active = well fitted inhibition curve with a large enough effect in the signal ratio in the repeat runs, not every such curve was filed as active; the % refers to the signal ratio)
Method in brief: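 Stimulation used NKH477 at a final 0.25 uM for 3 h in compound-treated CRE-bla HEK293T cells, seeded 18 h beforehand. Reporter activity was measured with LiveBLAzer B/G FRET substrate after 2 h at room temperature.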

SMILES	Potency [1]	Potency [2]	Potency [3]	Potency [4]	Potency [5]	Potency [6]	Potency [7]	Potency [8]	Potency [9]	Potency [10]	Potency [11]	Potency [12]	Potency [13]	Potency [14]	Potency [15]	Potency [16]	Potency [17]	Potency [18]	Potency [19]	Potency [20]
C=CC(C)=CCC=C(C)C	inactive	inactive	inactive	inactive	inactive	inactive	inactive	inactive	inactive	inactive	inactive	inactive	inactive	inactive	inactive	inactive	inactive			
O=C1NC(=O)C2CC=CCC12 (stereo unspecified)	inactive	inactive	inactive	inactive	inactive	inactive		inactive	inactive	inactive		inactive	inactive	inactive		inactive	inactive	inactive	inactive	inactive
CN(C)Cc1cc(C(C)(C)C)c(O)c(C(C)(C)C)c1	inactive	inactive	inactive	inactive	inactive	inactive		inactive	inactive	inactive	inactive	inactive	inactive			inactive	inactive	inactive	3.75 µM (active)	inactive
CCCCCC[C@@H](O)C/C=C\CCCCCCCC(=O)OC	inactive	inactive	inactive	inactive	inactive	inactive		inactive	inactive			inactive	inactive	inactive		inactive	inactive	inactive	inactive	inactive
CCN(Cc1ccncc1)C(=O)C(CO)c1ccccc1 (stereo unspecified)	inactive	inactive	inactive	inactive	inactive	inactive	inactive	inactive	inactive				inactive	inactive	inactive					
CC(=O)CC(=O)Nc1ccc(S(=O)(=O)O)cc1	inactive	inactive	inactive	inactive	inactive	inactive	inactive		inactive	inactive	inactive	inactive	inactive	inactive	inactive	inactive	inactive		inactive	inactive
CCC(Cl)CCC(Cl)C(Cl)CC(Cl)C(Cl)C(Cl)CCl (stereo unspecified)	inactive	inactive	inactive	inactive	inactive	inactive	inactive	inactive		inactive	inactive	inactive	inactive	inactive		inactive	inactive		inactive	inactive
CCN(CCC#N)c1ccc(N=Nc2c(Cl)cc([N+](=O)[O-])cc2Cl)cc1	inactive	inactive	inactive	inactive	inactive		inactive	inactive	inactive	inactive		inactive	inactive	inactive		inactive	inactive	inactive	inactive	inactive
